Screening data deposited in PubChem by National Center for Advancing Translational Sciences (NCATS).
This is a sample that favours compounds with a hit; in the whole collection about 17% have one here.
DT40 TDP1 no CPT: qHTS for Inhibitors of human tyrosyl-DNA phosphodiesterase 1 (TDP1): qHTS in cells in absence of CPT; DT40 Tdp1-/- hTDP1 cells, no CPT, ATP luminescence, 48 h; Potency, µM (series often up to 46.2 µM), for the others: at the highest dose activity change, negative = growth inhibition, hits mostly inhibitors; AID 686978, 2013; 420,000 tested, 15% active; further: on the % scale 0 is the no-effect control and ±100 the full control effect; nearly all actives have a fitted effect of over 55% in size
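No-CPT arm: Tdp1-/-;hTDP1 DT40 cells (400/well) plus compounds, incubated ≥48 hr at 37 °C. Readout CellTiter-Glo luminescence.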
TDP1 block: blocks human tyrosyl-DNA phosphodiesterase 1 | AID 485290 | Potency, µM (highest dose often 130 µM), inactives show top-dose activity change, negative = inhibition, hits mostly inhibitors | 350,000 tested, 0.28% active | recombinant TDP1, AlphaScreen DNA substrate cleavage; further: on the % scale 0 is the no-effect control and ±100 the full control effect; nearly all actives have a fitted effect of over 40% in size
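Here, a 5' biotin and 3' phosphotyrosine-FITC DNA oligonucleotide reports Tdp1 activity: intact substrate bridges AlphaScreen beads, while cleavage leaves a 3' phosphate and drops signal. All incubations at room temperature.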
ClpP mod: qHTS Assay for Activators of ClpP. purified B. subtilis ClpP, FRET peptide cleavage, 20 min. Potency, µM (highest dose often 57.5 µM), inactives show top-dose activity change, negative = active. 340,000 tested, 1.9% active. AID 651965, 2013; active means well fitted falling curve with a large enough effect; inconclusive means small, poorly fitted or top-dose-only effect; inactive means no such curve, though single readings can be large or run the other way; further: the source files actives as falling curves though it sought activators and does not explain the sign; nearly all actives have a fitted effect of over 65% in size
Target sequence (P80244 whole entry, looked up): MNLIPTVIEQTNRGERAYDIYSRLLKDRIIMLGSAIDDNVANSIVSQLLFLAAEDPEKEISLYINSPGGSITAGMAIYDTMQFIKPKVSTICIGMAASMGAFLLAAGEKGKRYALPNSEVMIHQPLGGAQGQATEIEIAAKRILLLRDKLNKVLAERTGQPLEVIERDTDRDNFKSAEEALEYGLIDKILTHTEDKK
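Purified B. subtilis ClpP, 10 microg/mL final in Tris/HCl pH8 with KCl, BSA, glycerol and Tween-20, cleaved an Abz/nitrotyrosine-quenched decapeptide. Fluorescence (ex 320, em 430) was read at 0 and 20 min at room temperature. Delta was normalized to 5.8 microM ADEP and DMSO/no-enzyme controls.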
TDP1 cell CPT: growth inhibition of DT40 Tdp1-/-;hTDP1 cells with camptothecin (screen for TDP1 inhibitors). AID 686979. 420,000 tested, 12% active. Potency, µM (series often up to 46.2 µM), for inactives: at the highest dose activity change, negative = growth inhibition, most hits filed as inhibitors. chicken DT40 Tdp1-/-;hTDP1 cells + 20 nM CPT, ATP luminescence, 48 h; further: on the % scale 0 is the no-effect control and ±100 the full control effect; nearly all actives have a fitted effect of over 55% in size
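Cell growth measured by CellTiter-Glo luminescence after a minimum 48 h, 37 C compound exposure with 20 nM CPT in Tdp1-knockout DT40 cells stably expressing hTDP1, seeded 400/well; qHTS titration format.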
An asterisk follows results filed as active; [ ] = remark or other dose. Unless noted, the call rests on the fitted dose curve; in most records, active means well fitted curve in the direction sought with a large enough effect; inconclusive means small, poorly fitted or top-dose-only effect, or another doubt; inactive means no such curve, though single readings can be large; an effect the other way counts as inactive or inconclusive. Potency means the concentration at half of the fitted maximal effect.

O=C(COC(=O)C1CC2C=CC1C2)NCc1ccc(F)cc1 (stereo not drawn) was read as DT40 TDP1 no CPT -12%, TDP1 block 3%, ClpP mod 2% and TDP1 cell CPT -1%.
For CCOC(=O)C1=C(CNCc2ccc(C)cc2)NC(=O)NC1c1ccc(OC)cc1 (stereo not drawn) the results were DT40 TDP1 no CPT 21µM*, TDP1 block 12%, ClpP mod 8% and TDP1 cell CPT 21µM*.
For COc1ccc(S(=O)(=O)N2CCC(C(=O)Nc3cccc(C(C)=O)c3)CC2)cc1C the results were DT40 TDP1 no CPT inconclusive, TDP1 block 1%, ClpP mod -1% and TDP1 cell CPT 11µM*.
For COc1ccc(CC(=O)Nc2c(C(=O)Nc3ccc(F)cc3)oc3ccccc23)cc1OC the results were DT40 TDP1 no CPT 21µM*, TDP1 block 12%, ClpP mod -20% and TDP1 cell CPT 12µM*.
`COc1ccc(NC(=O)CN(C)CC(=O)Nc2cccc3ccccc23)c(OC)c1` gave DT40 TDP1 no CPT inconclusive, TDP1 block 1%, ClpP mod inconclusive and TDP1 cell CPT inconclusive.
For O=C(c1ccc2ccccc2c1)C1CCCN(S(=O)(=O)c2cccnc2)C1 (stereo not drawn) the results were DT40 TDP1 no CPT 21µM*, TDP1 block 6%, ClpP mod -1% and TDP1 cell CPT 23µM*.
Cc1ccc(NC(=O)C(=O)NCC(c2cccnc2)N2CCOCC2)cc1C (stereo not drawn) was read as DT40 TDP1 no CPT inconclusive, TDP1 block 8%, ClpP mod -1% and TDP1 cell CPT -23%.
Screening COc1ccc(Cc2c(C3CCCCC3)nc3ccc(Br)cn23)c(C)c1 returned DT40 TDP1 no CPT 23µM*, ClpP mod -5% and TDP1 cell CPT 16µM*.
Screening CSc1ccccc1-c1nc(-c2ccncc2)no1 returned DT40 TDP1 no CPT inconclusive, ClpP mod 1% and TDP1 cell CPT -21%.
`CC(OC(=O)c1cccnc1SCc1cc(=O)n2ccccc2n1)c1ccccn1` (stereo not drawn) gave DT40 TDP1 no CPT -22%, TDP1 block -4%, ClpP mod -23% and TDP1 cell CPT inconclusive.
COc1ccc(S(=O)(=O)N2CCCCC2)cc1N(C)S(=O)(=O)c1ccccc1 was read as DT40 TDP1 no CPT inconclusive, TDP1 block 2%[56.1 µM], ClpP mod -4% and TDP1 cell CPT inconclusive.
CCOC(=O)c1c(C)[nH]c(C)c1S(=O)(=O)NCCN1CCN(c2cc(Cl)ccc2C)CC1 was read as DT40 TDP1 no CPT 13µM*, TDP1 block 8%, ClpP mod 0% and TDP1 cell CPT inconclusive.
CC(C)=C[C@@H]1C[C@H](C)[C@H]2CC[C@H](C)c3c(O)c(O)c(C)c1c32 was read as DT40 TDP1 no CPT inconclusive, TDP1 block 9%, ClpP mod -5% and TDP1 cell CPT 21µM*.
`COc1ccc(N2CCN(S(=O)(=O)CCNC(=O)COc3ccccc3F)CC2)cc1` gave DT40 TDP1 no CPT -26%, TDP1 block 5%, ClpP mod -1% and TDP1 cell CPT 2%.
Screening CCc1ccc(Nc2n[n+](-c3ccccc3)c(-c3c(Cl)cccc3Cl)s2)cc1 returned DT40 TDP1 no CPT 15µM*, ClpP mod -2% and TDP1 cell CPT 23µM*.
`CC(=O)N1CCc2cc(CNS(=O)(=O)c3ccc(F)cc3)ccc21` gave DT40 TDP1 no CPT -23%, TDP1 block 3%, ClpP mod 1% and TDP1 cell CPT 1%.
`COc1ccc(NC(=O)CSC2=Nc3ccccc3C3=NC(CCC(=O)NCCc4ccccc4)C(=O)N23)c(OC)c1` (stereo not drawn) gave DT40 TDP1 no CPT 8.2µM*, TDP1 block 2%, ClpP mod 0% and TDP1 cell CPT 23µM*.
`COc1cccc(-c2cc(C(=O)Nc3c(C)nn(Cc4ccccc4Cl)c3C)no2)c1` gave DT40 TDP1 no CPT 13µM*, TDP1 block 3%, ClpP mod 0% and TDP1 cell CPT 9.2µM*.
For CCOC(=O)c1c(-c2ccc(OC)cc2)csc1NC(=O)COc1ccc2c(C)cc(=O)oc2c1 the results were DT40 TDP1 no CPT 16µM*, TDP1 block 3%, ClpP mod -11% and TDP1 cell CPT 23µM*.
`CC(=O)c1cc2c(cc1NC(=O)Cn1nc(-c3ccc(C)cc3)ccc1=O)OCO2` gave DT40 TDP1 no CPT inconclusive, ClpP mod 1% and TDP1 cell CPT inconclusive.
CCOc1ccc(C2c3[nH]c4ccccc4c3CCN2C(=O)CSCc2ccc(F)cc2)cc1 (stereo not drawn) was read as DT40 TDP1 no CPT inconclusive, TDP1 block 8%, ClpP mod -3% and TDP1 cell CPT inconclusive.
`O=C(OCC(O)C(O)C(O)C(SCc1ccccc1)SCc1ccccc1)c1ccccc1` (stereo not drawn) gave DT40 TDP1 no CPT inconclusive and TDP1 cell CPT 29µM*.
`Cc1c(N2CCCCC2)[nH]c2ccccc12` gave DT40 TDP1 no CPT 10µM*, ClpP mod -2% and TDP1 cell CPT inconclusive.
Screening COc1cc(S(=O)(=O)N2CCOCC2)ccc1NC(=O)COC(=O)CC12CC3CC(CC(C3)C1)C2 returned DT40 TDP1 no CPT 18µM*, TDP1 block 5%, ClpP mod 2% and TDP1 cell CPT inconclusive.
`Cc1cccc(N(C(=O)CNC(=O)c2ccco2)C(C(=O)NCC2CCCO2)c2ccccc2)c1` (stereo not drawn) gave DT40 TDP1 no CPT -27%, TDP1 block 1% and TDP1 cell CPT -3%.
For O=C(Nc1cccc(Cl)c1)C1CCCN(C2=NS(=O)(=O)c3ccccc32)C1 (stereo not drawn) the results were DT40 TDP1 no CPT inconclusive, TDP1 block 0%, ClpP mod -16% and TDP1 cell CPT -22%.
Cc1cc(C(F)(F)F)c(C#N)c(SCC(=O)Nc2nc3ccccc3s2)n1 was read as DT40 TDP1 no CPT 18µM*, TDP1 block -1%, ClpP mod -2% and TDP1 cell CPT inconclusive.
CC(=O)c1cccc(NC(=O)C2CCN(C(=O)c3cnn(-c4ccccc4)c3-n3cccc3)CC2)c1 was read as DT40 TDP1 no CPT inconclusive, TDP1 block 3%, ClpP mod -1% and TDP1 cell CPT inconclusive.
Cc1ncc(CN2CCCC(C(=O)Nc3ccc(-c4cccc(F)c4)cc3)C2)n1C (stereo not drawn) was read as DT40 TDP1 no CPT inconclusive, TDP1 block 6%, ClpP mod -3% and TDP1 cell CPT 23µM*.
Screening COc1ccccc1C(=O)NCC(=O)N/N=C/c1ccc([N+](=O)[O-])cc1 returned DT40 TDP1 no CPT -8%, TDP1 block -8%, ClpP mod 0% and TDP1 cell CPT -25%.
Screening O=C(CCN1C(=O)COc2ccccc21)NCCCN1CCN(c2ccccc2F)CC1 returned DT40 TDP1 no CPT inconclusive, TDP1 block -2%, ClpP mod -1% and TDP1 cell CPT 18µM*.
CC1=C(C(=O)OC2CCCCCC2)C(c2cccc(F)c2F)CC(=O)N1 (stereo not drawn) was read as DT40 TDP1 no CPT inconclusive, TDP1 block 0%, ClpP mod -5% and TDP1 cell CPT inconclusive.
Screening C=C(C)Cn1c2ccc(NC(=O)CCOCC)cc2c(=O)n1C returned DT40 TDP1 no CPT -4%, ClpP mod 5% and TDP1 cell CPT 14%.
`O=C(NNC(=O)c1ccccc1C(=O)O)c1ccc(-c2ccccc2)cc1` gave TDP1 block 1%.
